Results taken from PubChem BioAssay (Tox21).
A number with no mark means an inactive call. Unless noted, calls follow the shape of the full dose curve. Results filed as inconclusive are left out.
% is scaled to controls: 0 for no effect and ±100 for the full control effect.

Tested on: not listed separately
Test: qHTS assay to identify small molecule agonists of the sonic hedgehog signaling (Shh) pathway (AID 1259368);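 also: NIH/3T3-derived 3T3Gli1-Luc cells carrying a stable Gli1-driven firefly luciferase reporter; nearly all actives have a fitted effect of over 15% in size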
Conditions: NIH/3T3 Gli1-Luc reporter, luciferase, 24 h; series mostly up to 92.4 µM; activity change: at the top concentration
Outline: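 Read-out: firefly luciferase luminescence from a Gli1 response element reporter stably integrated in NIH/3T3-derived 3T3Gli1-Luc cells, measured 30 min at room temperature after reagent addition. Compound exposure lasted 24 hr at 37 C, 5% CO2.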
For CCCCCCC/C=C/C=O, the “activity change” value was -0.585%. With OCCCO the “activity change” value was -0.263%. In the case of CC/C=C/CCO, the “activity change” value is reported as -3%. In the case of COc1cccc([C@H](O)C2CCN(CCc3ccc(F)cc3)CC2)c1OC, the “activity change” value is reported as -0.008%. For N#Cc1ccc(CC(=O)c2cccc(C(F)(F)F)c2)cc1, the “activity change” value was 0.587%. With C[C@]12CCC(=O)C=C1[C@@H]1C[C@@H]1[C@H]1[C@@H]3[C@@H]4C[C@@H]4[C@@]4(CCC(=O)O4)[C@@]3(C)CC[C@@H]12 the “activity change” value was 1.12% [at 42.5 µM, active compounds read high]. With COc1ccc(C(=O)Nc2ccccc2)cc1[N+](=O)[O-] the “activity change” value was 7.41%. For O=C(Cl)c1cc(Cl)cc(Cl)c1, the “activity change” value was 0.193%. With O=C(Nc1ccc2c(c1)Cc1ccccc1-2)C(F)(F)F the “activity change” value was 6.93%. In the case of O=c1[nH]nc(-c2ccc([N+](=O)[O-])o2)o1, the “activity change” value is reported as 2.76%. For COc1ccnc2c1CCCCC2S(=O)c1nc2ccccc2[nH]1 (configuration not stated), the “activity change” value was 0.463% [at 42.5 µM, active compounds read high]. With CCOCCn1c(N2CCCN(C)CC2)nc2ccccc21 the “activity change” value was 1.54% [at 42.5 µM, active compounds read high]. In the case of OCCOc1cccc(OCCO)c1, the “activity change” value is reported as 0.122%. With CC1=C(C)C(=O)C(CCCCC#CCCCC#CCO)=C(C)C1=O the “activity change” value was -0.16% [at 42.5 µM, active compounds read high]. For C(/C=C/C=C/Nc1ccccc1)=Nc1ccccc1, the “activity change” value was 2.81%.

Tested on: not listed separately
Test: qHTS assay to identify small molecule antagonists of the sonic hedgehog signaling (Shh) pathway (AID 1259369); also: nearly all actives have a fitted effect of over 45% in size
Conditions: NIH/3T3 Gli1-Luc reporter, Shh antagonist, luminescence 24 h; series mostly up to 92.4 µM; activity change, negative = inhibition: at the top concentration
Outline: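 Luminescence readout: firefly Luc under Gli1 response element in 3T3Gli1-Luc cells (NIH/3T3 clone). Antagonist mode, stimulation by conditioned medium; compound exposure 24hr at 37 C, 5% CO2.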
CCCCCCCCCCCCCCCCCCCl showed an activity change, negative = inhibition of -7.01% [at 8.39 µM]. In the case of CC(=O)Nc1cccc(N)c1, the “activity change, negative = inhibition” value is reported as 0%. For Clc1nc2ccccc2nc1Cl, the “activity change, negative = inhibition” value was -22.4%. For CC(=O)c1ccc(Cl)c(Cl)c1Cl, the “activity change, negative = inhibition” value was 21.8%. In the case of O=C(c1ccco1)N1CCNCC1, the “activity change, negative = inhibition” value is reported as 20.3% [at 42.5 µM]. In the case of CCC(CC)C(=O)O, the “activity change, negative = inhibition” value is reported as 28.1%.

Target: Estrogen receptor beta (Homo sapiens) (UniProt Q92731)
Sequence (Q92731 whole entry, looked up): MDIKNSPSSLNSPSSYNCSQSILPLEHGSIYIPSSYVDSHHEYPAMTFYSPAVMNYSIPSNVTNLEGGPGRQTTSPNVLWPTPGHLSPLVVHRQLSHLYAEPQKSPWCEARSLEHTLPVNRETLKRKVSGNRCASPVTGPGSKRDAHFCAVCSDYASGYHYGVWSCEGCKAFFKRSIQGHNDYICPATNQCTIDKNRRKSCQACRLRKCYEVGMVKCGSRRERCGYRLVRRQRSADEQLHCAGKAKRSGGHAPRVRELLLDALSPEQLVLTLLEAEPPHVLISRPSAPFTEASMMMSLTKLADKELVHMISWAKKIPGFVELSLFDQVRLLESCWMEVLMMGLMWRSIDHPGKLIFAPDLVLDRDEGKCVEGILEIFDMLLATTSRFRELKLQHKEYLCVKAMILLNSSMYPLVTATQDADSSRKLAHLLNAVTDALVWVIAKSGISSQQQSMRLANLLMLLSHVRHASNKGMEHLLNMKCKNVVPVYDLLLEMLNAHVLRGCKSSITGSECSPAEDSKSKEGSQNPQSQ
Test: qHTS assay to identify small molecule agonists of the estrogen receptor beta (ER-beta) signaling pathway (AID 1259377; active = well fitted activation curve with a large enough effect in the signal ratio in the repeat runs, not every such curve was filed as active; the % refers to the signal ratio)
Conditions: ER-beta-UAS-bla HEK293T, beta-lactamase FRET ratio, 16 h; series mostly up to 92.4 µM; activation: at the top concentration
Outline: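 A UAS-controlled beta-lactamase reporter in ER-beta-UAS-bla HEK293T cells reports receptor activation. Compounds act for 16 hr at 37C in 2% charcoal-stripped serum, and a FRET substrate is read by fluorescence after 2 hours.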
For CO[C@@H]1[C@@H](O[C@@H]2O[C@H](C)[C@@H](O[C@H]3C[C@@](C)(O)[C@@H](O)[C@H](C)O3)[C@H](N(C)C)[C@H]2O)[C@@H](CC=O)C[C@@H](C)[C@@H](O[C@@H]2CC[C@H](N(C)C)[C@@H](C)O2)/C=C/C=C/C[C@@H](C)OC(=O)C[C@H]1OC(C)=O, the “activation” value was -5.74% [at 42.5 µM]. With C=C[Si](OCC)(OCC)OCC the “activation” value was -1.03%. With CCCCCCCCCCCCCCCCCCCl the activation was -3.3% [at 8.39 µM]. In the case of CC(=O)Nc1cccc(N)c1, the “activation” value is reported as 0.0715%. In the case of Clc1nc2ccccc2nc1Cl, the “activation” value is reported as 4.76%. For CC(=O)c1ccc(Cl)c(Cl)c1Cl, the “activation” value was 0.591%. In the case of CC(C)(Cc1c[nH]c2ccccc12)NCC(O)COc1ccccc1C#N (configuration not stated), the “activation” value is reported as -5.63% [at 42.5 µM]. In the case of Cc1nc2sccn2c(=O)c1CCN1CCC(=C(c2ccc(F)cc2)c2ccc(F)cc2)CC1, the “activation” value is reported as -4.79% [at 42.5 µM]. For CC(Cc1ccccc1)(NC(=O)CN)c1ccccc1 (configuration not stated), the “activation” value was 0.38% [at 42.5 µM]. With O=C(c1ccco1)N1CCNCC1 the “activation” value was -0.783% [at 42.5 µM]. With O=C(N[C@@H](Cc1ccccc1)[C@@H](O)C(=O)N1C[C@@H](O)[C@@H](O)C1)c1cc2cc(Cl)ccc2[nH]1 the “activation” value was -4.36%. For CCC(CC)C(=O)O, the “activation” value was 2.99%. With COc1cccc([C@H](O)C2CCN(CCc3ccc(F)cc3)CC2)c1OC the “activation” value was -2.61%. In the case of O=C(Cl)c1cc(Cl)cc(Cl)c1, the “activation” value is reported as -0.485%. With CCOCCn1c(N2CCCN(C)CC2)nc2ccccc21 the “activation” value was -2.43% [at 42.5 µM]. In the case of C(/C=C/C=C/Nc1ccccc1)=Nc1ccccc1, the “activation” value is reported as -1.2%.
